# High-throughput results deposited in PubChem by National Center for Advancing Translational Sciences (NCATS).
# VP16 counter = counter-screen for ROR gamma inhibitors: Gal4-VP16 reporter | Drosophila S2 Gal4-VP16 UAS-luciferase, luminescence, 20 h | Potency, µM (highest dose often 53.6 µM), most hits filed as inhibitors | hit rate 3.5% among 310,000 | AID 2546;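 also: Gal4-VP16 expression switched on by copper sulfate through the metallothionein promoter; nearly all actives have a fitted effect of over 50% in size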
# KB-V1 MDR tox = KB-V1 MDR subline cytotoxicity. KB-V1 MDR cells viability, CellTiter-Glo, 72 h. Potency, µM (series often up to 46.1 µM), usual class: cytotoxic. hit rate 3.4% among 400,000; also: nearly all actives have a fitted effect of over 60% in size
#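 KB-V1 MDR subline cells in DMEM (phenol-red free, 10% FBS) exposed to compounds in qHTS concentration series for 72 h at 37 degrees C. Viability read by CellTiter-Glo luminescence; concentration-effect curves fitted after normalization and correction.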
# KB-3-1 tox = KB-3-1 parental cell cytotoxicity | hit rate 1.4% among 400,000 | Potency, µM (series often up to 46.1 µM), actives largely listed as cytotoxic | KB-3-1 viability, CellTiter-Glo ATP luminescence, 72 h; also: nearly all actives have a fitted effect of over 60% in size
#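 Parental KB-3-1 adenocarcinoma cells in phenol-red-free DMEM with 10% FBS were pin-treated with compounds at several concentrations, incubated 72 h at 37 °C, and viability read by CellTiter-Glo luminescence; concentration-effect curves were fitted after normalization.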
# MCF10A rereplic = induces DNA re-replication in MCF 10a normal breast cells. MCF 10A DNA re-replication, Hoechst nuclear intensity, 48 h. Potency, µM (series often up to 46.1 µM), hits mostly activators. hit rate 2.9% among 350,000; also: nearly all actives have a fitted effect of over 50% in size
# RORgamma inh = inhibitors of mouse ROR gamma transcriptional activity; P51450; Drosophila S2 Gal4-RORgamma UAS-luciferase reporter, 20 h; Potency, µM (top dose mostly 53.6 µM), hits mostly inhibitors; hit rate 5.4% among 310,000; also: nearly all actives have a fitted effect of over 60% in size
# Target sequence (P51450 whole entry, looked up, the tested form may be a part): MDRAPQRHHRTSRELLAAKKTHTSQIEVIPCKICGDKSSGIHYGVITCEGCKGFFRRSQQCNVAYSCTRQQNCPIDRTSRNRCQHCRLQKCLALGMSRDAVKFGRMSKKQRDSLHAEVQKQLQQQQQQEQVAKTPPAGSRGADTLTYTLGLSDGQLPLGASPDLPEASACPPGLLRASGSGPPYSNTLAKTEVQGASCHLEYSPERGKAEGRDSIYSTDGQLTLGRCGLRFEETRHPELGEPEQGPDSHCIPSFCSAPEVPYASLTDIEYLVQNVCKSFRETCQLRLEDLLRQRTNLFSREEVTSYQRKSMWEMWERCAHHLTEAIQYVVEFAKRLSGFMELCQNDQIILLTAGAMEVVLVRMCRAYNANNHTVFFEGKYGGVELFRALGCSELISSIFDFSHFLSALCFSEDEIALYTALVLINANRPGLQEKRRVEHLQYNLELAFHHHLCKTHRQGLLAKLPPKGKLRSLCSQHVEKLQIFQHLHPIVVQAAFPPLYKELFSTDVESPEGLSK
#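 Compounds are pin-transferred onto Drosophila Schneider cells expressing a copper-inducible Gal4–ROR gamma transactivation domain fusion. After 1 hr, copper sulfate is added to 700 uM final; luciferase is read 20 hr later.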
# SW480 rerep = induces DNA re-replication in SW480 colon adenocarcinoma cells. SW480 DNA re-replication, Hoechst DNA content imaging, 48 h. Potency, µM (top dose mostly 46.1 µM), actives largely listed as activators. hit rate 1.8% among 340,000; also: nearly all actives have a fitted effect of over 55% in size
#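 SW480 cells exposed to compounds for 48 hr at 37 C, 5% CO2, then Hoechst-stained 40 min. Nuclear DNA content imaged by fluorescence scanning (405 nm excitation, 500-530 nm emission); re-replication scored as increased high-intensity nuclei.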
# Hits are given with their value; 0 = inactive; ? = inconclusive; - = not tested or not shown; ! = not active in a repeat; [ ] = dose if it differs, or a comment. Only some compounds are listed: those with a hit (about 10% of all), similar ones and a draw of the others. Calls follow the shape of the dose curve; as a rule, active = well fitted curve in the direction sought with a large enough effect; inconclusive = small, poorly fitted or top-dose-only effect, or another doubt; inactive = no such curve, though single readings can be large; an effect the other way counts as inactive or inconclusive.
SMILES,VP16 counter,KB-V1 MDR tox,KB-3-1 tox,MCF10A rereplic,RORgamma inh,SW480 rerep
Cc1ccc(C(=O)Nc2cccc3ccccc23)o1,-,0,0,?,-,5.2µM
Fc1cccc(NC(=S)NCc2ccc(Cl)cc2)c1,18µM,?,0,0,6.3µM,0
COc1ccccc1/C=N/NC(=O)c1csc(C)c1C,0,?,0,0,0,0
COc1ccc(Cn2cc(CN(C)C3CN(Cc4cn(Cc5ccc(OC)cc5)nn4)S(=O)(=O)C3)nn2)cc1 (stereo not given),-,0,0,-,-,-
CCC1CCCCN1C(=O)CSc1nnc(-c2ccc(OC)c(OC)c2)o1 (stereo not given),-,0,0,-,-,-
Cc1ccc(CNC(=O)c2nn(C)c(C)c2[N+](=O)[O-])cc1,0,0,0,0,0,0.52µM
O=C(Nc1cccc(Cl)c1)Nc1cccc(Cl)c1,0,?,0,?,?,0
CN1CCN(Cc2nc3ccccc3c(=O)n2Cc2nc(-c3ccc4ccccc4c3)cs2)CC1,?,21µM!,?,?,?,12µM
O=C(/C=C/c1ccc(F)cc1)N1CCc2ccccc2C1,-,0,0,0,-,0
O=c1[nH]c2ccc(Cl)cc2c(=O)n1Cc1ccco1,?,0,0,0,?,0
Cc1ccc(-n2ncc3c(N4CCN(Cc5ccccc5)CC4)ncnc32)cc1,-,0,0,-,-,-
Cc1ccc2nc(-c3ccc(NC(=O)CSCC(=O)O)cc3)sc2c1,0,0,0,0,11.2µM,0
Cc1cccc(C)c1NC(=O)CN(C)C(=O)c1ccc(-c2cccc(C(F)(F)F)c2)o1,-,0,0,0,-,4.1µM
CCCCn1c(CN2CCN(C(=O)OCC)CC2)nc2c1c(=O)n(C)c(=O)n2C,0,13µM,?,0,0,0
Cc1ccc(NC(=O)CSCc2c(C)noc2C)cc1C,0,0,0,0,0,0
COc1cccc(C2(C)NC(=O)N(CC(=O)c3cc(C)n(C4CC4)c3C)C2=O)c1 (stereo not given),-,16.4µM,0,0,-,0
Cc1ncc(CO)c(/C=N/NC(=O)c2ccc(O)cc2)c1O,?,0,0,0,10µM,-
CNS(=O)(=O)c1cc(-c2nnc(Nc3cc(C)ccc3C)c3ccccc23)ccc1C,-,0,0,-,-,-
COc1cc(/C=C/C(=O)OCC(=O)N2CC3(C)CC2CC(C)(C)C3)ccc1O (stereo not given),0,0,0,?,?,0
CC(C)(C)c1ccc(-c2noc(-c3ccc4c(c3)CCO4)n2)cc1,0,?,0,?,0,4.61µM
COc1cc(SC)ccc1C(=O)NCCOc1ccc(Cl)cc1,0,20.6µM,0,0,?,0
NC(=O)c1cc(S(=O)(=O)N2CCN(c3ccc([N+](=O)[O-])cc3)CC2)cs1,?,0,0,0,0,?
COc1ccccc1-c1cc(C(F)(F)F)nc(N2CCCC2)n1,0,0,0,25.9µM,0,0
CC(NC(=O)c1cc(COc2ccc(-n3cncn3)cc2)on1)c1ccc(F)cc1 (stereo not given),-,0,0,-,-,-
O=C(CN1C(=O)NC2(CCCCCC2)C1=O)N1CCC(Cc2ccccc2)CC1,0,18µM,?,0,0,0
SMILES,VP16 counter,KB-V1 MDR tox,KB-3-1 tox,MCF10A rereplic,RORgamma inh,SW480 rerep
Cc1ccccc1CSCCNC(=O)CSCc1ccc([N+](=O)[O-])cc1,0,16µM,0,0,0,0
S=c1nc(-c2ccccc2)n(Cc2ccco2)c2c1CCCC2,?,-,-,-,18µM,-
O=C(Cc1ccc(F)cc1)Nc1cccc2cccnc12,0,16.4µM,0,0,0,0
O=C(Nc1nnc(-c2ccc(Cl)cc2)o1)c1cccc(N2C(=O)CCC2=O)c1,2.2µM,0,0,0,3.2µM,0
COc1ccc(C=CC(=O)c2ccc([N+](=O)[O-])cc2)cc1,-,0,0,0,-,0
Cc1ccc(CCNC(=O)CCn2nc(-c3ccc(C)cc3)ccc2=O)cc1,-,0,0,-,-,-
O=c1c(-c2cc(-c3ccccc3)nc3c2COc2ccc(Cl)cc2-3)coc2ccc(F)cc12,-,?,0,-,-,-
COc1ccc2[nH]cc(CCNC(=O)Nc3ccccc3)c2c1,0,?,0,0,0,0
CN1CCN(c2ccc(Nc3c4ccccc4nc4ccccc34)cc2)CC1,10µM,23µM,15µM,-,0,-
CCN(CC(=O)Nc1cccc(F)c1)Cc1nc2ccccc2c(=O)[nH]1,?,0,0,0,?,0
C=C(C)Cn1c(SCC(=O)Nc2cc(C)ccc2C)nc2sc3c(c2c1=O)CCCC3,-,0,0,-,-,-
Cc1ccc(CNC(=O)C2CCN(S(=O)(=O)c3ccc4[nH]c(=O)ccc4c3)CC2)cc1,-,?,0,-,-,-
Cc1ccc(CN(C)C(=O)COc2ccc(S(=O)(=O)N3CCCC3)cc2[N+](=O)[O-])c(C)c1,-,0,0,0,-,0
CC1CCN(S(=O)(=O)c2ccc3c(ccc(=O)n3CC(=O)Nc3ccc(C(C)C)cc3)c2)CC1,-,?,0,-,-,-
Cc1cccc2[nH]cc(/C=C3/C=Nc4ccccc43)c12,-,0,0,-,-,-
O=C(CCCN1C(=O)/C(=C\c2cccs2)SC1=S)Nc1cc([N+](=O)[O-])ccc1O,20µM,0,0,0,?,0
COc1ccc(NC(=S)NC2CCCCCC2)c(OC)c1,7.08µM,18.4µM,?,0,3.16µM,0
COc1ccc(Cl)cc1-c1nc(-c2ccc(NC(=O)c3ccncc3)cc2)no1,-,0,0,0,-,0
Cc1ccc(Nc2nc(=O)c3cccnc3s2)cc1,0,0,0,16µM,0,9.2µM
CC(=O)NCCNC(=O)C1(C)Cc2c(-c3ccc(NC(C)=O)cc3)ccnc2O1 (stereo not given),-,0,0,-,-,-
CC(C)c1ccc(S(=O)(=O)c2cc3cc(Br)ccc3oc2=O)cc1,?,?,?,8.2µM,0,0
O=C(CSc1ccccc1C(=O)NCc1ccccc1)NC1CCCCCCC1,0,3.3µM,0,0,0,0
O=c1c(O)c(-c2cccs2)oc2ccc(Cl)cc12,?,?,0,?,11.2µM,0
Brc1cccc(Cn2c(-c3cncs3)nc3ccccc32)c1,8.9µM,?,?,0,8.9µM,0
O=S(=O)(Nc1cc2nc3ccccc3nc2n1Cc1ccccc1)c1ccc(Cl)cc1,?,0,0,7.3µM,?,10µM
Cc1cc(C)c(C(=O)Nc2ccc(Br)c(C(F)(F)F)c2)c(C)c1,?,0,?,23µM,?,?
CCCCCn1c(CN2CCN(CCO)CC2)nc2c1c(=O)n(C)c(=O)n2C,0,0,0,0,0,0
